These results are taken from PubChem BioAssay (Tox21).

Where “and” joins values, the source holds several entries; their conditions need not be identical. Identical values can stand only once. Unmarked numbers belong to inactive results. Records with an inconclusive call do not appear. Calls of active or inactive are those of the source. Unless noted, calls follow the shape of the dose curve; as a rule, active = well fitted curve in the direction sought with a large enough effect in the repeat runs; inconclusive = weak or mixed curves; inactive = no such curve, though single readings can be large; an effect the other way counts as inactive or inconclusive.

Experiment [1] is described as follows: qHTS assay to identify small molecule antagonists of the estrogen receptor alpha (ER-alpha) signaling pathway using the BG1 cell line in the presence of 0.1 nM 17-beta-estradiol - cell viability counter screen (AID 1259241). Also: nearly all actives have a fitted effect of over 40% in size. Also: potency is read from the fitted curve at half-maximal effect. The method, boiled down: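 VM7Luc4E2, 4,000 cells/well, phenol red-free medium + 10% charcoal-stripped FBS; 24 hr plating; cpd + 0.1 nM E2 final, 22 hr 37C/5% CO2; CellTiter-Fluor 30 min, fluorescence.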
(qHTS replaces the single test concentration by a dilution series.)

Experiment [2] in a line: qHTS assay to identify small molecule antagonists of the androgen receptor (AR) signaling pathway using the MDA cell line in the presence of 0.5 nM R1881 - cell viability counter screen (AID 1259242). Also: nearly all actives have a fitted effect of over 45% in size. Also: potency is read from the fitted curve at half-maximal effect. The method, boiled down: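 Fluorescence from CellTiter-Fluor, which reports protease activity of live cells, was read 30 min after reagent addition to MDA-kb2 cells that had been incubated 16 hr with compound and 0.5 nM R1881.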

Experiment [3] addresses Androgen receptor (Homo sapiens) (UniProt P10275). In words: qHTS assay to identify small molecule antagonists of the androgen receptor (AR) signaling pathway using the MDA cell line in the presence of 0.5 nM R1881 (AID 1259243). Also: nearly all actives have a fitted effect of over 50% in size. Also: potency is read from the fitted curve at half-maximal effect. The method, boiled down:
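Inhibition of R1881 (0.5 nM final) induced reporter signal was measured in human MDA-kb2 cells; note the MMTV promoter also responds to GR. Exposure lasted 16 hr at 37C.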

The target of experiment [4] is Estrogen receptor (Homo sapiens) (UniProt P03372). Kind of experiment: qHTS assay to identify small molecule antagonists of the estrogen receptor alpha (ER-alpha) signaling pathway using the BG1 cell line in the presence of 0.1 nM 17-beta-estradiol (AID 1259244). Also: nearly all actives have a fitted effect of over 50% in size. Also: potency is read from the fitted curve at half-maximal effect. The method, boiled down:
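Quantitative high-throughput screen in VM7Luc4E2 cells: compound plus 0.1 nM E2 (final), 22 h, 37C, 5% CO2; ONE-Glo added, 30 min room temperature, luminescence measured.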

Experiment [5] in a line: qHTS assay to identify small molecule HDAC inhibitors (AID 1259364). Also: nearly all actives have a fitted effect of over 45% in size. Also: potency is read from the fitted curve at half-maximal effect. The method, boiled down:
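Endogenous HDAC class I/II activity was measured in wild-type HCT-116 cells by HDAC-Glo luminescence after 2 h compound treatment.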

Experiment [6] in a line: qHTS assay to identify small molecule HDAC inhibitors - cell viability counter screen (AID 1259365). Also: series mostly up to about 92 µM; nearly all actives have a fitted effect of over 50% in size. The method, boiled down:
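Luminescence from CellTiter-Glo, developed 30min at room temperature, reports viability of wild-type HCT-116 cells treated 2hr with compounds at 37 C and 5% CO2 after overnight plating.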

Experiment [7] in a line: qHTS assay to identify small molecule agonists of the sonic hedgehog signaling (Shh) pathway - cell viability counter screen (AID 1259366). Also: nearly all actives have a fitted effect of over 50% in size. Also: potency is read from the fitted curve at half-maximal effect. The method, boiled down:
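Cytotoxicity counter screen run in the same wells as the Shh reporter assay. NIH/3T3 cells carrying a Gli1 response element–driven luciferase were treated with DMSO-dissolved compounds for 24hr, and live-cell protease activity was measured with CellTiter-Fluor.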

Experiment [8] in a line: qHTS assay to identify small molecule antagonists of the sonic hedgehog signaling (Shh) pathway - cell viability counter screen (AID 1259367). Also: nearly all actives have a fitted effect of over 55% in size. Also: potency is read from the fitted curve at half-maximal effect. The method, boiled down:
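Seed 3T3 Gli1-Luc cells at 2,000 per well; incubate 4 hr; add compound in DMSO, then conditioned medium; incubate at 37C with 5% CO2; add CellTiter-Fluor after 23 hr; read fluorescence 1 hr later.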

Experiment [9] in a line: qHTS assay to identify small molecule agonists of the sonic hedgehog signaling (Shh) pathway (AID 1259368; calls by dose curve;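 also: NIH/3T3-derived 3T3Gli1-Luc cells carrying a stable Gli1-driven firefly luciferase reporter; series mostly up to about 92 µM; nearly all actives have a fitted effect of over 15% in size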). The method, boiled down: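 Luminescent signal was taken as a measure of Gli1-controlled luciferase expression in stably transfected NIH/3T3-derived cells that had been treated for 24 hr with compounds delivered in DMSO.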
Experiment [10] concerns the target Estrogen receptor beta (Homo sapiens) (UniProt Q92731). In words: qHTS assay to identify small molecule antagonists of the estrogen receptor beta (ER-beta) signaling pathway (AID 1259378; active = well fitted inhibition curve with a large enough effect in the signal ratio in the repeat runs, not every such curve was filed as active; the % refers to the signal ratio). The method, boiled down:
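ER-beta-UAS-bla HEK293T cells in 2% charcoal-stripped FBS medium treated with compound plus 1nM final 17-beta-estradiol for 16 hr at 37C. Beta-lactamase reporter read by FRET substrate fluorescence after 2 hours at room temperature.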

A short description of experiment [11]: qHTS assay to identify small molecule agonists of the androgen receptor (AR) signaling pathway in the presence of an antagonist - cell viability counter screen (AID 1259379). Also: nearly all actives have a fitted effect of over 25% in size. Also: potency is read from the fitted curve at half-maximal effect.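 As to activity change, negative = cytotoxicity: MDA-kb2 human breast cancer cells carrying an MMTV luciferase reporter; series mostly up to about 92 µM.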 The method, boiled down:
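In MDA-kb2 cells (human breast carcinoma, MMTV-luciferase), compounds at 15 concentrations plus 3.0uM nilutamide; 16 hr, 37C, 0% CO2; CellTiter-Fluor fluorescence read for viability.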

A short description of experiment [12]: qHTS assay to identify small molecule agonists of the estrogen receptor beta (ER-beta) signaling pathway - cell viability counter screen (AID 1259380). Also: nearly all actives have a fitted effect of over 30% in size. Also: potency is read from the fitted curve at half-maximal effect. The method, boiled down: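 Viability of ER-beta-UAS-bla HEK293T cells was determined by CellTiter-Glo luminescence following 16 hr treatment with test compounds at 37C.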
For experiment [13], the target named is Androgen receptor (Homo sapiens) (UniProt P10275). Kind of experiment: qHTS assay to identify small molecule agonists of the androgen receptor (AR) signaling pathway in the presence of an antagonist (AID 1259381; calls by dose curve; also: nearly all actives have a fitted effect of over 15% in size). The method, boiled down:
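Here, 15-concentration compound series were pin-transferred onto MDA-kb2 MMTV-luciferase cells already dosed with nilutamide (3.0uM final). After 16hr at 37C, ONE-Glo was added and luminescence read 30min later at room temperature.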

Experiment [14] in a line: qHTS assay to identify small molecule antagonists of the estrogen receptor beta (ER-beta) signaling pathway - cell viability counter screen (AID 1259382). Also: nearly all actives have a fitted effect of over 55% in size. Also: potency is read from the fitted curve at half-maximal effect. As to activity change, negative = cytotoxicity: series mostly up to about 92 µM. The method, boiled down:
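Tox21 10K library tested in qHTS format on ER-beta-bla HEK293T cells stimulated with 1nM E2; 16 hr treatment at 37C. Same-well CellTiter-Glo luminescence served as the cell viability measure.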

In experiment [15] the target is Estrogen receptor (Homo sapiens) (UniProt P03372). In words: qHTS assay to identify small molecule agonists of the estrogen receptor alpha (ER-alpha) signaling pathway in the presence of an antagonist (AID 1259383; calls by dose curve; also: top concentration of the series differs between compounds; nearly all actives have a fitted effect of over 15% in size). The method, boiled down:
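In VM7Luc4E2 cells, 4,000 per well, compounds at 15 concentrations were co-incubated 22hr at 37C with 10.0nM final ICI-182,780. Luminescence from the stably transfected 4×ERE-luciferase reporter was recorded 30min after ONE-Glo addition.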

The nature of experiment [16]: qHTS assay to identify small molecule agonists or antagonists of the thyroid stimulating hormone receptor (TSHR) signaling pathway - wild type cell line counter screen (AID 1259384; calls by dose curve). The method, boiled down:
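Wild-type Hek293 cells, 800/well, 18 h at 37C, then compound with Ro20-1724 for 30 min RT. cAMP by HTRF (cAMP-d2/anti-cAMP cryptate), 1 h RT, fluorescence read. 15 concentrations, triplicates.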

Experiment [17] has as its target Thyrotropin receptor (Homo sapiens) (UniProt P16473). Kind of experiment: qHTS assay to identify small molecule antagonists of the thyroid stimulating hormone receptor (TSHR) signaling pathway (AID 1259385; calls by dose curve; also: nearly all actives have a fitted effect of over 20% in size). The method, boiled down:
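TSHR-HEK293 cells (800/well) plated 18 h, then compounds with Ro20-1724 and TSH at 1.5 ng/mL final, 30 min at room temperature. cAMP quantified by HTRF (cAMP-d2/anti-cAMP-cryptate, 1 h); 15 concentrations in triplicate.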

Experiment [18] deals with Estrogen receptor beta (Homo sapiens) (UniProt Q92731). In words: qHTS assay to identify small molecule agonists of the estrogen receptor beta (ER-beta) signaling pathway (AID 1259377; active = well fitted activation curve with a large enough effect in the signal ratio in the repeat runs, not every such curve was filed as active; the % refers to the signal ratio). The method, boiled down: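 HEK293T ER-beta-UAS-bla; 2% charcoal-stripped FBS; cells pre-incubated 6 hr, compound 16 hr, 37C/5% CO2; LiveBLAzer B/G FRET substrate 2 h RT; fluorescence intensity read.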

The nature of experiment [19]: qHTS assay to identify small molecule phospholipidosis (PLD) inducers (AID 1259344; active = well fitted curve in the direction sought with a large enough effect; an effect the other way counts as inactive or inconclusive). The method, boiled down:
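Quantitative HTS in HepG2: compound plus LipidTOX Red dye for 24 h, paraformaldehyde fixation with Hoechst 33342, widefield high-content imaging; amiodarone as positive and DMSO as negative control.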

Experiment [20] is described as follows: qHTS assay to identify small molecule antagonists of the sonic hedgehog signaling (Shh) pathway (AID 1259369; calls by dose curve; also: nearly all actives have a fitted effect of over 45% in size; also: potency is read from the fitted curve at half-maximal effect). The method, boiled down: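 Screening used 3T3Gli1-Luc cells at 2,000 per well, compounds delivered in DMSO, and conditioned medium as agonist stimulus; plates incubated 24hr at 37 C and 5% CO2 before a 30min luciferase step.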
% is scaled to controls: 0 for no effect and ±100 for the full control effect.

Sequence of Thyrotropin receptor (Homo sapiens) (P16473 whole entry, looked up): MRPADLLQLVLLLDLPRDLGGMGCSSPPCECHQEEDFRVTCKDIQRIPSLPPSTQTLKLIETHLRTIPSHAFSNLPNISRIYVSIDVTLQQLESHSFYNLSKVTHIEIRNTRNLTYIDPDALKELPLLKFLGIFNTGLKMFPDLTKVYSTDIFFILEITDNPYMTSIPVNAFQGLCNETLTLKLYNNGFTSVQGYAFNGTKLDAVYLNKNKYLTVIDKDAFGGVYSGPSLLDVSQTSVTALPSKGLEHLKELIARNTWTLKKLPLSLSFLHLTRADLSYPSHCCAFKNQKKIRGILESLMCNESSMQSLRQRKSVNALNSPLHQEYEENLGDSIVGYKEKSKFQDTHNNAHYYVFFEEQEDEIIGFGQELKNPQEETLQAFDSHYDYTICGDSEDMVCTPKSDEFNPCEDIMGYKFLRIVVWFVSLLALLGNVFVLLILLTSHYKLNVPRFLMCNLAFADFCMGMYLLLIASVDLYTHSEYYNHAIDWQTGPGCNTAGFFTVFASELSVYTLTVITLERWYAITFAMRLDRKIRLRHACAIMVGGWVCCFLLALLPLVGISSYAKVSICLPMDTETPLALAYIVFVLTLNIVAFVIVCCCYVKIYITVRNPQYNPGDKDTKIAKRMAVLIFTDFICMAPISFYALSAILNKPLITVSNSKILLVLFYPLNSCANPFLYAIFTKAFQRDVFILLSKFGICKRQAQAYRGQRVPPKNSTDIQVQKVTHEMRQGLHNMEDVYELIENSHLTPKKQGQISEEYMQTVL
Sequence of Androgen receptor (Homo sapiens) (P10275 whole entry, looked up): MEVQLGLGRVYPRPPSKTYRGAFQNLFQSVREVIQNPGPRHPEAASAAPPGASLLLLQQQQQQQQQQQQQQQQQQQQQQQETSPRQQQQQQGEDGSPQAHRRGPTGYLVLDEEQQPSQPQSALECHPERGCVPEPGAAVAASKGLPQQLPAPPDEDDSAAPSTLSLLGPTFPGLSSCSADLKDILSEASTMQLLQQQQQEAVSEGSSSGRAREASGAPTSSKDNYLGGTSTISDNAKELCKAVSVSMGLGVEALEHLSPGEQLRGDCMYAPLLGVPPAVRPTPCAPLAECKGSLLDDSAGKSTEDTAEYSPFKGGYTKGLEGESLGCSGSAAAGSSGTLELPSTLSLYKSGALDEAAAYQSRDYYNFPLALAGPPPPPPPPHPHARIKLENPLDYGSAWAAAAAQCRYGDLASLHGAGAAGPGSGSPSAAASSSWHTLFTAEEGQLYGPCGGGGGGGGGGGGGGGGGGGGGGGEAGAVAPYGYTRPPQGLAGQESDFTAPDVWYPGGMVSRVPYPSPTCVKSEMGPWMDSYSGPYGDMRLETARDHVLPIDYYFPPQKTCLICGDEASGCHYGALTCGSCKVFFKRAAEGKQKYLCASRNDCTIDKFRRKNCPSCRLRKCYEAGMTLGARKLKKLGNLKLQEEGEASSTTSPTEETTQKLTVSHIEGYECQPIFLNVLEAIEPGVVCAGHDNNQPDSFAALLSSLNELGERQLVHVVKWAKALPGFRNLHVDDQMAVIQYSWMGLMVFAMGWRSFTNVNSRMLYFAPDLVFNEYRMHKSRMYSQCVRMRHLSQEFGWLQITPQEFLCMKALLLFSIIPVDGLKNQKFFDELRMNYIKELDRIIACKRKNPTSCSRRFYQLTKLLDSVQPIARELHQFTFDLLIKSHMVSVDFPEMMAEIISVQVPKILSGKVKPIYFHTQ
Sequence of Estrogen receptor (Homo sapiens) (P03372 whole entry, looked up): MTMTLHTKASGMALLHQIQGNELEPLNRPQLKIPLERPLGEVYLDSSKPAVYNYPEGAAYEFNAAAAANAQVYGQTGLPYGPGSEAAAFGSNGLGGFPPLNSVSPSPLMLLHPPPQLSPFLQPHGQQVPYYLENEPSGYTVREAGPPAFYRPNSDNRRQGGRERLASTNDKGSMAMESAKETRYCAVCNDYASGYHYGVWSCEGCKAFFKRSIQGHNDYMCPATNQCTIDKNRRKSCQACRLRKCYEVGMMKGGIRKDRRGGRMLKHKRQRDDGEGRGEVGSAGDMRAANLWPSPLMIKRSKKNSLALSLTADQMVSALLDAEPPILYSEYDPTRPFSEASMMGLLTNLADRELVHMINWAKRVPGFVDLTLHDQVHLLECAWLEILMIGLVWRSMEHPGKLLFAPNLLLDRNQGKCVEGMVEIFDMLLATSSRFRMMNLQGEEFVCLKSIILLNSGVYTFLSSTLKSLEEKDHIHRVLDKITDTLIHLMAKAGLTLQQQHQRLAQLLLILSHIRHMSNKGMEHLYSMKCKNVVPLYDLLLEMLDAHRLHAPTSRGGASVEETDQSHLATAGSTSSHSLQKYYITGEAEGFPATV
Sequence of Estrogen receptor beta (Homo sapiens) (Q92731 whole entry, looked up): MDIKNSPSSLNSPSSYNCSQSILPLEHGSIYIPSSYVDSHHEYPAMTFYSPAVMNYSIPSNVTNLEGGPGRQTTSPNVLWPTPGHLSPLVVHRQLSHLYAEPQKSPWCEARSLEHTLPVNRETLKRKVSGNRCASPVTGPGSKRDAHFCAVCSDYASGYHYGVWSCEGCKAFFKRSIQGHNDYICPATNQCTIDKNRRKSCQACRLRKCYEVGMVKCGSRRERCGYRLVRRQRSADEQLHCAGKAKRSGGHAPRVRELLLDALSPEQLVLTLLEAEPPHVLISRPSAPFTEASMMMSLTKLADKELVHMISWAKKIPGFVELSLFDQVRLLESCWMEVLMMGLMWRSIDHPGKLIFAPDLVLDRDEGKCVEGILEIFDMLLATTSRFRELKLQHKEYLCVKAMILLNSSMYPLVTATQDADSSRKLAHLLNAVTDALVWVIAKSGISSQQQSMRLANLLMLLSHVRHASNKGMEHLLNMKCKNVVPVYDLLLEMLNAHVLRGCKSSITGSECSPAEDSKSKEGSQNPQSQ

With `CN(C)c1ccc(C2(c3ccc(N(C)C)cc3)OC(=O)c3cc(N(C)C)ccc32)cc1`, the Potency entry in experiment [1], in experiment [2], in experiment [3], in experiment [4], in experiment [5] and in experiment [6] was “inactive” each time. Also, the Potency entry in [7], in experiment [8], in experiment [9], in experiment [10], in [11] and in [12] was “inactive” in each case. For the same compound, the Potency entry in experiment [13], in [14], in experiment [15] and in experiment [17] was “inactive” throughout. Further, the compound was called inactive in [16].
Consider `C=CC(=O)OCC(CO)(COC(=O)C=C)COC(=O)C=C`, for which the Potency in [1] is 15.4 µM (active) and 48.6 µM (active); in experiment [2], 10.9 µM (active) and 27.3 µM (active); in [3], 5.46 µM (active) and 12.2 µM (active); in experiment [4], 13.7 µM (active); in experiment [7] it was 4.34 µM (active) and 10.9 µM (active); in experiment [8], 3.87 µM (active) and 8.63 µM (active). Besides, the Potency in [11] was 19.4 µM (active) and 24.3 µM (active); in [12], 13.7 µM (active) and 19.3 µM (active); in [14] it was 19.4 µM (active) and 19.3 µM (active). The Potency entry in experiment [5], in experiment [9], in experiment [13], in [15] and in experiment [17] was “inactive” in each case. In [16], the outcome was inactive.
As to `NNc1nc(-c2ccc([N+](=O)[O-])cc2)cs1`, the Potency in [1] was 27.3 µM (active); in [2] it was 54.5 µM (active); in experiment [3], 17.2 µM (active); in [4], 48.6 µM (active); in experiment [5] it was 17.2 µM (active); in experiment [8] it was 48.6 µM (active). For the same compound, in experiment [11], the Potency is 48.6 µM (active). Further, the Potency entry in experiment [6], in experiment [7], in [9], in experiment [18], in experiment [10] and in experiment [13] was “inactive” each time. The Potency result in experiment [14] and in [15] was “inactive” in each case.
Take `[O-][n+]1ccccc1SSc1cccc[n+]1[O-]`: the Potency is 0.411 µM (active) in experiment [1]; 0.326 µM (active) in experiment [2]; 0.291 µM (active) in experiment [3]; 0.13 µM (active) in experiment [4]; 1.83 µM (active) in [5]; 130 nM (active) in [7]. Also, the Potency in [8] was 0.291 µM (active); in [20] it was 0.164 µM (active); in [12], 0.092 µM (active); in experiment [14], 130 nM (active). In experiment [19], the Potency entry was “inactive”. In addition, the activity change, negative = cytotoxicity in experiment [6] was 12.3% [at 19 µM]. Besides, in experiment [9], the activity change is -7.63% [at 18.9 µM, active compounds read high]. The activation in experiment [13] was -7.58% [at 19 µM]; in [15], 3.22% [at 19 µM]. Moreover, the cAMP activity change in [16] was 5.78% [at 18.9 µM].
Regarding `O=C(Nc1cccc([N+](=O)[O-])c1)c1cc2ccccc2cc1O`, the Potency result in experiment [1], in [6], in [7], in experiment [9], in experiment [13] and in [15] was “inactive” throughout. Moreover, the Potency result in experiment [17] is “inactive”. Also, the Potency in experiment [2] was 6.86 µM (active); in experiment [3], 5.45 µM (active); in experiment [4], 5.45 µM (active); in experiment [5] it was 1.54 µM (active); in experiment [11] it was 3.86 µM (active); in [12] it was 30.6 µM (active). Besides, the Potency in experiment [14] is 770 nM (active). In [16], the result was inactive.
Turning to `CC(C)(C)C1CCC(CC2=C(O)c3ccccc3C(=O)C2=O)CC1` (stereo not drawn), the Potency in experiment [1] was 29.8 µM (active); in [2], 10.6 µM (active); in experiment [3] it was 8.41 µM (active); in [4], 21.1 µM (active); in experiment [11], 13.3 µM (active). The Potency result in experiment [5], in [6], in experiment [7], in experiment [8], in [9] and in experiment [13] was “inactive” throughout. Also, the Potency result in experiment [15] and in [17] was “inactive” throughout. The result in [16] was inactive.
In the case of `Fc1ccc([C@@H]2CCNC[C@H]2COc2ccc3c(c2)OCO3)cc1`, the Potency result in experiment [1], in experiment [2], in experiment [3], in [19], in experiment [5] and in [6] was “inactive” in each case. Further, the Potency result in experiment [7], in experiment [8], in experiment [9], in [20], in experiment [13] and in [15] was “inactive” in each case. The Potency result in experiment [17] was “inactive”. In addition, the Potency in experiment [12] is 33.5 µM (active); in experiment [14], 26600 nM (active). For the same compound, in [16], the outcome was inactive.
